Compounds with a hit are over-represented: about 2.9% of the library has one in this group of screens.
FXN GAA850 act = increases GAA850 frataxin promoter reporter activity; 360,000 tested, 0.56% active; activation, % at 6 µM; HEK293 lucGAA850 FXN promoter luciferase reporter, 24 h; percent of 10 µM SAHA response;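 active means activation above the average of all compounds screened plus 3 SD, cutoff fixed separately per campaign, cut at about 7.5% in these data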;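 further: 0% = DMSO wells and 100% = 10 µM SAHA wells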
SMARCA2 activ = SMARCA2 function activation, primary screen | 370,000 tested, 1% active | activation, % at 9.1 µM | MG213 cells, MMTV-luciferase reporter, dexamethasone, overnight | AID 652017; in the data active means activation above about 7.8%;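 further: 0% = vehicle wells and 100% = reference activator wells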
FAS TE block = blocks the thioesterase domain of human fatty acid synthase. P49327. recombinant FAS-TE, OMFH fluorogenic substrate, fluorescence endpoint. inhibition, % at 15 µM. 360,000 tested, 0.67% active. AID 602261;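 active means compounds whose normalised, plate-corrected inhibition of enzyme fluorescence in the single-dose primary screen is 50% or more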;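 further: 0% = DMSO with enzyme and 100% = substrate without enzyme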
proKLK7 act = activators of human kallikrein-7 zymogen; P49862; purified proKLK7, EDANS-DABCYL substrate fluorescence; 100% is mature enzyme control, 0% vehicle; activation, % at 7 µM; 370,000 tested, 0.9% active;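 active means activation above the mean of all tested compounds plus 3 SD, computed per campaign excluding outliers beyond control limits, cut at about 13% in these data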
Target sequence (P49862 whole entry, looked up): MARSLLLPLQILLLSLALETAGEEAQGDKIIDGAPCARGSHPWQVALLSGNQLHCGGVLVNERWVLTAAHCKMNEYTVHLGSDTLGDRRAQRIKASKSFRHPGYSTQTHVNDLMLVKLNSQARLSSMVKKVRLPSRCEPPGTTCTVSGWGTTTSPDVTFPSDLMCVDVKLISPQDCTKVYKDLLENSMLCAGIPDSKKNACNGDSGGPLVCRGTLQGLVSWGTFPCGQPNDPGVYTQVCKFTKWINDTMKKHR
proKLK7 act conf = confirmation of human kallikrein-7 zymogen activators; shares compounds with proKLK7 act; activation, % at 7 µM; 3,200 tested, 68% active; AID 686949; purified proKLK7, EDANS-DABCYL substrate fluorescence; scaled: vehicle 0, mature enzyme 100;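 active means activation, as change over the incubation, above the mean of all tested compounds plus 3 SD, cut at about 13% in these data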
EDANS interfere = counter-screen for kallikrein-7 activators: EDANS-DABCYL optical interference; shares compounds with proKLK7 act; EDANS-DABCYL substrate fluorescence interference, no enzyme, 4 h; solvent 0%, active enzyme control 100%; activation, % at 7 µM; 3,200 tested, 80% active;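 active means activation above the all-compound mean plus 3 SD, ignoring values outside control-based bounds, cut at about 4.8% in these data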;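 further: value is the 4 h activation minus the activation read at time zero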
* = called active by the depositor.

Results for O=C(Nc1ccc(S(=O)(=O)N2CCOCC2)cc1)c1ccc(Cl)s1 ?
FXN GAA850 act: -3; SMARCA2 activ: 0; FAS TE block: 13; proKLK7 act: 0

What do the screens show for `N#Cc1cc(C(=O)c2cc(Cl)ccc2O)cn(CC2CCCO2)c1=O` (centres undefined)?
FXN GAA850 act: 2; SMARCA2 activ: 0; FAS TE block: 1; proKLK7 act: 0

How did CCOC(=O)N1CCN(S(=O)(=O)c2ccc(C(=O)Nc3sc4c(c3C(N)=O)CC(C)(C)NC4(C)C)cc2)CC1 do in these assays?
FXN GAA850 act: 1; SMARCA2 activ: 0; FAS TE block: 2; proKLK7 act: 57*; proKLK7 act conf: -33; EDANS interfere: -5

What do the screens show for `COC(=O)CNC(=O)CN1c2cccc3cccc(c23)S1(=O)=O`?
FXN GAA850 act: 1; SMARCA2 activ: -4; FAS TE block: -3; proKLK7 act: 23*; proKLK7 act conf: 17*; EDANS interfere: 17*

How did COc1ccc(C2c3c(c(C)c(C)oc3=O)Oc3c(C)c(C)oc(=O)c32)cc1 do in these assays?
FXN GAA850 act: 1; SMARCA2 activ: 2; FAS TE block: 5; proKLK7 act: 0

Results for Cc1onc(-c2ccccc2Cl)c1C(=O)NC(=S)Nc1ccccc1C(N)=O ?
FXN GAA850 act: -5; SMARCA2 activ: -1; FAS TE block: -7; proKLK7 act: 13*; proKLK7 act conf: 8; EDANS interfere: 9.1*

Results for COC(=O)CSc1ccc(C#N)c(SCC(=O)OC)c1 ?
FXN GAA850 act: -1; SMARCA2 activ: -2; FAS TE block: 1; proKLK7 act: 17*; proKLK7 act conf: 27*; EDANS interfere: 27*

Results for O=C1Nc2ccc(S(=O)(=O)NCCC3=CCCCC3)c3cccc1c23 ?
FXN GAA850 act: -1; SMARCA2 activ: -7; FAS TE block: 3; proKLK7 act: 18*; proKLK7 act conf: 12; EDANS interfere: 19*

What do the screens show for `O=c1cc(-c2ccccc2)oc2cc(O)ccc12`?
FXN GAA850 act: 0; SMARCA2 activ: 4; FAS TE block: 0; proKLK7 act: -4

What do the screens show for `CC(C)(O)C1Cc2cc(/C=C/C(=O)O)c(O)cc2O1` (centres undefined)?
FXN GAA850 act: 2; SMARCA2 activ: 0; FAS TE block: 0; proKLK7 act: -53

Results for COc1ccc(C(=O)Nc2ccnn2C2CCN(Cc3cccnc3)CC2)cc1 ?
FXN GAA850 act: 3; SMARCA2 activ: -1; FAS TE block: -1; proKLK7 act: 0

What do the screens show for `c1cc2c3c(cccc3c1)C(N1CCCCCC1)=N2`?
FXN GAA850 act: -1; SMARCA2 activ: 0; FAS TE block: -2; proKLK7 act: 52*; proKLK7 act conf: 7; EDANS interfere: 9.4*

Results for O=C(CC1C(=O)NCCN1Cc1ccccc1C(F)(F)F)NC1CCCCC1 (centres undefined) ?
FXN GAA850 act: 2; SMARCA2 activ: -3; FAS TE block: 2; proKLK7 act: 1

What do the screens show for `COc1ccc(-c2cc(C(=O)N3CCCC3)c3ccccc3n2)cc1`?
FXN GAA850 act: 4; SMARCA2 activ: 1; FAS TE block: -6; proKLK7 act: 22*; proKLK7 act conf: -19; EDANS interfere: 2

What do the screens show for `COc1ccc(NC(=O)c2cc(-c3ccco3)nc3ccccc23)cc1`?
FXN GAA850 act: 1; SMARCA2 activ: -1; FAS TE block: 3; proKLK7 act: 15*; proKLK7 act conf: 14*; EDANS interfere: 20*

What do the screens show for `CN(C)c1oc(/C=C/c2ccccc2)nc1C#N`?
FXN GAA850 act: 6; SMARCA2 activ: 0; FAS TE block: 4; proKLK7 act: 58*; proKLK7 act conf: 69*; EDANS interfere: 62*

What do the screens show for `Cc1cc(NCCCO)n2c(nc3ccccc32)c1C#N`?
FXN GAA850 act: 2; SMARCA2 activ: -6; FAS TE block: 2; proKLK7 act: 15*; proKLK7 act conf: 51*; EDANS interfere: 70*

How did Cc1cc(Nc2cccc(F)c2)cc(=O)n1-c1cccc(F)c1 do in these assays?
SMARCA2 activ: -2; proKLK7 act: 0

What do the screens show for `CCCCNc1nc(-c2ccccc2)cc(C(F)(F)F)c1C(N)=O`?
FXN GAA850 act: -1; SMARCA2 activ: -3; FAS TE block: 11; proKLK7 act: 19*; proKLK7 act conf: -5; EDANS interfere: -5

What do the screens show for `CS(=O)(=O)Oc1ccc2c(c1)O/C(=C\c1cccnc1)C2=O`?
FXN GAA850 act: 2; SMARCA2 activ: -2; FAS TE block: -5; proKLK7 act: 16*; proKLK7 act conf: 15*; EDANS interfere: 15*

Results for COc1cccc(C(=O)N(C)C(C)c2nc3ccccc3s2)c1 (centres undefined) ?
FXN GAA850 act: 2; SMARCA2 activ: -3; FAS TE block: -4; proKLK7 act: 0

What do the screens show for `CCOC(=O)c1c(NC(=O)CSc2nnc(-c3cccnc3)n2Cc2ccco2)sc(C)c1C`?
FXN GAA850 act: -2; SMARCA2 activ: 1; FAS TE block: 12; proKLK7 act: 14*; proKLK7 act conf: 1; EDANS interfere: 2

How did O=C(COC(=O)CCc1ccc(S(=O)(=O)N2CCOCC2)cc1)NCc1ccc(Cl)cc1 do in these assays?
FXN GAA850 act: -1; SMARCA2 activ: -3; FAS TE block: 11; proKLK7 act: 0

How did Cc1cccc([N+](=O)[O-])c1NC(=O)COC(=O)C1CCCO1 (centres undefined) do in these assays?
FXN GAA850 act: -2; SMARCA2 activ: -3; FAS TE block: -4; proKLK7 act: 0

How did CC(=NNC(=O)c1cccs1)c1ccc2c(c1)OCCO2 do in these assays?
FXN GAA850 act: 3; SMARCA2 activ: 5; FAS TE block: 0; proKLK7 act: 0

Results for CCC(=O)N1c2ccc(S(=O)(=O)N3CCN(CC)CC3)cc2CC1C (centres undefined) ?
FXN GAA850 act: 1; SMARCA2 activ: 3; FAS TE block: -3; proKLK7 act: 0

What do the screens show for `CCN(CC)CCN(C(=O)c1cc2c(ccc3ccccc32)oc1=O)c1nc2cc3c(cc2s1)OCCO3`?
FXN GAA850 act: 2; SMARCA2 activ: -1; FAS TE block: -2; proKLK7 act: 46*; proKLK7 act conf: 61*; EDANS interfere: 65*

How did Cc1cc(N2CCOCC2)nc2ccc(NC(=S)N3CCCCC3C)cc12 (centres undefined) do in these assays?
FXN GAA850 act: 1; SMARCA2 activ: 0; FAS TE block: -4; proKLK7 act: 21*; proKLK7 act conf: 12; EDANS interfere: 15*

Results for CCOc1ccc2nc(N3CCOCC3)nc(C)c2c1 ?
FXN GAA850 act: 5; SMARCA2 activ: 4; FAS TE block: 1; proKLK7 act: 21*; proKLK7 act conf: -21; EDANS interfere: -32

Assay outcomes as filed in PubChem BioAssay.
